Activity calls are given as the source filed them. How the source made its calls: active means hit-call score of the fitted dose curve at least 0.9, where 1 is the maximum; inactive means score below 0.9.
assay: ATG_SREBP_CIS: Attagene CIS-FACTORIAL HepG2 Assay for human Sterol Regulatory Element Binding (SREBP) (AID 2282962); conditions: HepG2 Attagene cis-factorial SREBP reporter, mRNA; actives raise or lower the signal
Procedure, shortened: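 Readout: fluorescent reporter-transcript peaks resolved by capillary electrophoresis after RT-PCR. Cells were human HepG2 carrying transfected cis-promoter reporter constructs, dosed for 24 h. Gain or loss of signal was fitted against DMSO controls.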

| Structure (SMILES) | outcome | AC50 |
| --- | --- | --- |
| CC(=O)OCCc1ccccc1 | inactive | – |
| CC(=O)OC/C=C(/C)CCC=C(C)C | inactive | – |
| O=S(=O)(O)c1ccc(N=Nc2c(O)ccc3ccccc23)cc1 | inactive | – |
| N=C1C=CC(=C(c2ccc(N)cc2)c2ccc(N)cc2)C=C1 | – | 26 µM (active) |
| COc1cc(O)c(C(=O)c2ccccc2)cc1S(=O)(=O)O | inactive | – |
| c1ccc2cnccc2c1 | inactive | – |
| CC1(C)CCC[C@]2(C)[C@H]3CC(=O)O[C@]3(C)CC[C@@H]12 | – | 32.3 µM (active) |
| C=CC(=O)OCC(C)OCC(C)OCC(C)OC(=O)C=C (stereo unspecified) | – | 100 µM (active) |
| Nc1ccc(O)c([N+](=O)[O-])c1 | inactive | – |
| O=C(O)c1cc(O)c2ccccc2c1O | inactive | – |
| O=C(Oc1ccccc1)c1ccccc1C(=O)Oc1ccccc1 | inactive | – |
| CC(=O)CCC1=C(C)CCCC1(C)C | inactive | – |
| Oc1ccc(/C=C/c2cc(O)cc(O)c2)cc1 | – | 26.9 µM (active) |
| CCCCNS(=O)(=O)c1ccc(C)cc1 | inactive | – |
| Cc1c(C(=O)c2c[nH]n(C)c2=O)ccc(S(C)(=O)=O)c1C1=NOCC1 | inactive | – |
| O=C(Cl)c1ccc(C(=O)Cl)cc1 | inactive | – |
| O=C1CCCCCCCCCCC1 | inactive | – |
| CCC(=O)C1CC(C(C)C)CC=C1C (stereo unspecified) | inactive | – |
| O=C(O)CCC(=O)O | inactive | – |
| CCCCCCCCCC(C)=O | inactive | – |
| CCCCC(CC)COC(=O)/C=C/c1ccc(OC)cc1 (stereo unspecified) | inactive | – |
| CCCC/C=C/C=C\C=O | inactive | – |
| CC(CC=O)CC(C)(C)C (stereo unspecified) | inactive | – |
| OCCCc1ccccc1 | inactive | – |
| Nc1cccc(N)n1 | inactive | – |
| C=C(C)C(=O)OCC(O)COc1ccc(C(C)(C)c2ccc(OCC(O)COC(=O)C(=C)C)cc2)cc1 (stereo unspecified) | – | 51 µM (active) |
